The source of these data is PubChem BioAssay (EPA / NIEHS).

A short description of test [1]: TOX21_p53_BLA_p2_viability: Viability Assessment in the Tox21 HCT-116 p53 Agonism Beta-lactamase Assay, Phase 2 (AID 2283591).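 Further: compound exposure lasted 16 h at 37 °C; actives lower the ATP signal meaning cytotoxicity.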 Summed up:
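HCT-116 p53-bla cells (4000/well) rested 5 h at 37C, then received compounds in DMSO (217-fold dilution) for 16 h at 37C, 5% CO2. After the CCF4 read, CellTiter-Glo was added; ATP luminescence was read after 30 min at room temperature.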

The nature of test [2]: TOX21_p53_BLA_p3_viability: Viability Assessment in the Tox21 HCT-116 p53 Agonism Beta-lactamase Assay, Phase 3 (AID 2283593).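 Further: cells exposed to compound for 16 h before reading.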 Summed up:
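HCT-116 cells (4000/well) rested 5 h at 37C, then got DMSO compounds by pin tool (217-fold dilution) for 16 h at 37C, 5% CO2. After the bla read, CellTiter-Glo was added and luminescence read at 30 min, room temperature.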

A short description of test [3]: TOX21_p53_BLA_p4_viability: Viability Assessment in the Tox21 HCT-116 p53 Agonism Beta-lactamase Assay, Phase 4 (AID 2283597).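 Further: hits lower the luminescence signal meaning cytotoxicity.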 The essentials:
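Cytotoxicity as reduced cellular ATP (CellTiter-Glo luminescence, 30 min room temperature), measured in the same wells following the CCF4 FRET p53 reading. Human HCT-116 cells received compounds in DMSO (217-fold dilution) for 16 h.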

For test [4], the target named is Cellular tumor antigen p53 (Homo sapiens) (UniProt P04637). Description: TOX21_p53_BLA_p5_ratio: Tox21 HCT-116 p53 Agonism Beta-lactamase Assay, Ratio, Phase 5 (AID 2283599). The essentials:
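HCT-116 cells carrying a p53-inducible beta-lactamase reporter were seeded at 4000 cells/well and dosed after 5 h with compound in DMSO (217-fold dilution). After 16 h at 37C, CCF4-AM substrate was added for 2 h, and the 460/530 nm emission ratio was scored as gain-of-signal versus DMSO.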

The nature of test [5]: TOX21_p53_BLA_p5_viability: Viability Assessment in the Tox21 HCT-116 p53 Agonism Beta-lactamase Assay, Phase 5 (AID 2283600). The essentials: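 Viability came from CellTiter-Glo ATP luminescence, read after 30 min at room temperature. Before this, HCT-116 p53-bla cells (4000/well) had 16 hours of compound exposure at 37C, with DMSO stocks diluted 217-fold on transfer.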
Test [6] addresses Cellular tumor antigen p53 (Homo sapiens) (UniProt P04637). As to the kind of experiment: TOX21_p53_BLA_p4_ratio: Tox21 HCT-116 p53 Agonism Beta-lactamase Assay, Ratio, Phase 4 (AID 2283601). Summed up: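 HCT116 cells carrying an inducible beta-lactamase reporter were plated at 4000 cells/well, rested 5 h, then exposed to compounds in DMSO (217-fold dilution) for 16 h at 37C. CCF4-AM substrate was loaded 2 h at room temperature; 460/530 nm emission ratio scored gain-of-signal versus DMSO.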

Test [7] in a line: CCTE_Harrill_HTTr_Viability_MCF7: CCTE's 6-hour Cell Viability Assessment for the High-Throughput Transcriptomics (HTTr) Platform, in MCF-7 cells cultured in DMEM + 10% fetal bovine serum, Harrill Lab (AID 2284010; active means hit-call score of the fitted dose curve at least 0.9, where 1 is the maximum; inactive means score below 0.9). Summed up: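 PI exclusion, high-content imaging; 8-pt dilution series, 6 h exposure; bidirectional fit vs DMSO (neg. ctrl/baseline); gain of signal = loss of membrane integrity.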

Test [8] is described as follows: CCTE_Harrill_HTTr_Apoptosis_MCF7: CCTE's 6-hour Apoptosis Assessment for the High-Throughput Transcriptomics (HTTr) Platform, in MCF-7 cells cultured in DMEM + 10% fetal bovine serum, Harrill Lab (AID 2284011; active means hit-call score of the fitted dose curve at least 0.9, where 1 is the maximum; inactive means score below 0.9). Summed up:
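High-content imaging of CellEvent Caspase 3/7 Green signal follows a six-hour exposure, with eight concentrations per chemical. MCF-7 cells grown in DMEM plus 10% fetal bovine serum; activity fitted in both directions against DMSO.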

A short description of test [9]: CCTE_Harrill_HTTr_CellCount_MCF7: CCTE's Cell Proliferation Assessment for the High-Throughput Transcriptomics (HTTr) Platform, Harrill Lab (AID 2284012).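 Further: count of Hoechst-stained nuclei per well by high-content imaging in MCF-7 cells; cells exposed to compound for six hours; intended direction is loss of nuclei count meaning fewer cells.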 The essentials: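 Readout: Hoechst nuclear count by high-content imaging. MCF-7, 8-point dilution series, 6 h exposure. Bidirectional fit vs DMSO baseline.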
A short description of test [10]: TAMU_PeakParms_SingleDonor1434_Chronotropy: Texas A&M University (TAMU) 1.5-hr Human Induced Pluripotent Stem Cell (iPSC)-derived Cardiomyocytes Calcium (Ca+2) Flux Assay for Cardiotoxicity: Chronotropy (changes in peak frequency) (AID 2284217; active means hit-call score of the fitted dose curve at least 0.9, where 1 is the maximum; inactive means score below 0.9). Particulars: actives raise or lower the signal. The essentials:
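iPSC-CMs, donor 1434; 4 conc (0.2–100 uM), 0.5% v/v DMSO, 90 min, 37C/5% CO2; Ca2+ flux fluorescence → peak.freq.avg; peak.freq.avg = 0 dropped; bidirectional fit vs DMSO; EC05 POD.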

The nature of test [11]: TAMU_HCS_1.5hr_SingleDonor1434_Cytotoxicity: Cytotoxicity Assessment using High-content Screening (HCS) Fluorescent Imaging for the Texas A&M University (TAMU) 1.5-hr Human Induced Pluripotent Stem Cell (iPSC)-derived Cardiotoxicity Assay (AID 2284234). Summed up: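 Nuclear counts from Hoechst 33342 imaging define cytotoxicity here, with EC10 (10% cell-count loss relative to DMSO) as point of departure. iPSC cardiomyocytes received 0.2-100 uM test chemical in 0.5% DMSO for 1.5 h at 37 C.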

Test [12] is described as follows: TAMU_PeakParms_SingleDonor1434_QT: Texas A&M University (TAMU) 1.5-hr Human Induced Pluripotent Stem Cell (iPSC)-derived Cardiomyocytes Calcium (Ca+2) Flux Assay for Cardiotoxicity: QT (decay-rise ratio) (AID 2284235). Summed up:
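Decay/rise ratio of calcium-flux fluorescence scored after 90 min exposure (37C) of donor 1434 iPSC cardiomyocytes to 0.2–100 uM (0.5% DMSO). Beat-cessation and severe-notch points removed; POD is EC05, a 5% rise over DMSO.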

Test [13] in a line: TAMU_PeakParms_SingleDonor1434_Asystole: Texas A&M University (TAMU) 1.5-hr Human Induced Pluripotent Stem Cell (iPSC)-derived Cardiomyocytes Calcium (Ca+2) Flux Assay for Cardiotoxicity: Asystole (quiescence of beating) (AID 2284328). The essentials: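 Human iPSC-derived cardiomyocytes (donor 1434) were exposed to 0.2, 1, 10 and 100 uM compound in 0.5% DMSO for 90 min at 37C. Ca2+-dye fluorescence gave average peak frequency; POD is EC95, a 95% beat-rate drop versus DMSO.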

Records with an inconclusive call do not appear. Some compounds were tested as several samples or in several runs, with calls that do not always agree. The source made the active and inactive calls. How the source made its calls, unless noted: active means hit-call score of the fitted dose curve at least 0.9, where 1 is the maximum; inconclusive means response in the unintended direction; inactive means score below 0.9.

Cellular tumor antigen p53 (Homo sapiens), sequence (P04637 whole entry, looked up): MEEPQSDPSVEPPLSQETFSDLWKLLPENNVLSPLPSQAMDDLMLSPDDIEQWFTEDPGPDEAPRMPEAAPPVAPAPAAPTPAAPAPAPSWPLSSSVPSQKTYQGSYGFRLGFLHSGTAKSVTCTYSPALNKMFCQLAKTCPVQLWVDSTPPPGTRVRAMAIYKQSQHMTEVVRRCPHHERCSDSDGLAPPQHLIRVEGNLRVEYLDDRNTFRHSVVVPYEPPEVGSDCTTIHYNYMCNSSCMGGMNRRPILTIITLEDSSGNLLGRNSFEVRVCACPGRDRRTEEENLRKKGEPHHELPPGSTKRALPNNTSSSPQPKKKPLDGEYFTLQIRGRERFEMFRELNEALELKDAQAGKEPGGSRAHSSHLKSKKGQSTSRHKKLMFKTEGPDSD

As for `N#C[C@@H]1C[C@@H]2C[C@@H]2N1C(=O)[C@@H](N)C12CC3CC(CC(O)(C3)C1)C2`, the call in [1], in test [2], in test [3], in [4], in test [5] and in test [6] was inactive.
Consider `COc1ccc(CNCC(O)COc2ccc3[nH]c(=O)ccc3c2)cc1OC` (configuration not stated), for which the compound was classed as inactive in test [1], in [2], in test [3], in test [4], in test [5] and in test [6].
Regarding `C=CCOc1c(Br)cc(C(C)(C)c2cc(Br)c(OCC=C)c(Br)c2)cc1Br`, the result in [1], in [2], in test [3], in test [4] and in test [5] was inactive.
Regarding `Oc1cccc2cc3cccc(O)c3c(O)c12`, the call in [1], in test [2], in test [3], in test [4] and in test [6] was inactive.
Consider `COC(=O)[C@H]1[C@H]2C[C@@H]3c4[nH]c5cc(OC)ccc5c4CCN3C[C@H]2C[C@H](OC)[C@@H]1OC`, for which the outcome in test [1], in test [2], in test [3] and in test [4] was inactive.
Turning to `CN1CCN(CCC=C2c3ccccc3Sc3ccc(S(=O)(=O)N(C)C)cc32)CC1`, the compound was classed as inactive in [1], in test [2], in test [4] and in test [5]. Further, the concentration at half-maximal activity (AC50) in test [3] was 34.9 µM (active); in [6], 43.7 µM (active).
Take `O=c1[nH]ncc2ccccc12`: the result in test [1], in [2], in test [3], in [4] and in test [6] was inactive.
With `CC(O)[C@@H]1NC(=O)[C@H](CCCCN)NC(=O)[C@@H](Cc2c[nH]c3ccccc23)NC(=O)[C@H](Cc2ccccc2)NC(=O)[C@@H](NC(=O)[C@H](N)Cc2ccccc2)CSSC[C@@H](C(=O)N[C@H](CO)[C@@H](C)O)NC1=O` (some centres not stated), the result in [1], in test [2], in test [3], in test [4] and in test [5] was inactive.
Turning to `CCCC(=O)O[C@]1(C(=O)COC(=O)CC)[C@@H](C)C[C@H]2[C@@H]3CCC4=CC(=O)C=C[C@]4(C)[C@@]3(F)[C@@H](O)C[C@@]21C`, the outcome in test [1], in [2], in [3] and in test [5] was inactive.
Take `CC(=O)SC[C@@H](Cc1ccccc1)C(=O)NCC(=O)OCc1ccccc1`: the call in test [1], in test [2], in test [3], in [4], in test [5] and in [6] was inactive.
In the case of `C[C@H]1O[C@@H](O[C@H]2CC[C@@]3(C)[C@H](CC[C@@H]4[C@@H]3C[C@@H](O)[C@]3(C)[C@@H](C5=CC(=O)OC5)CC[C@]43O)C2)C[C@H](O)[C@@H]1O[C@H]1C[C@H](O)[C@H](O[C@H]2C[C@H](O)[C@H](O[C@@H]3O[C@H](CO)[C@@H](O)[C@H](O)[C@H]3O)[C@@H](C)O2)[C@@H](C)O1`, the AC50 was 284 nM (active) in [1], 296 nM (active) in [2], 0.337 µM (active) in [3] and 353 nM (active) in [5].
For the compound `CN(C)CCOC(c1ccccc1)c1ccccc1` (tested in a mixture with another compound), the compound was called inactive in [1], in test [2], in test [3] and in test [5].
Turning to `Cc1ccc(C2(O)CCN(CCCC(=O)c3ccc(F)cc3)CC2)cc1`, the call in [1], in [2], in test [3], in [4], in test [5] and in test [6] was inactive.
Regarding `Oc1cc2c(cc1O)[C@H]1c3ccc(O)c(O)c3OC[C@@]1(O)C2`, the compound was called inactive in test [1], in test [2], in test [3] and in test [4].
On to `COC(=O)c1ccccc1C(=O)c1ccc(OCCN2CCCCC2)cc1`, for which the result in test [1], in test [2], in [3], in [4], in test [5] and in test [6] was inactive.
On to `Cc1ccc(C(=O)O)cc1`, for which the result in test [1], in test [2], in test [3], in [4] and in [5] was inactive.
`COCCCOc1cc(C[C@@H](C[C@H](N)[C@@H](O)C[C@H](C(=O)NCC(C)(C)C(N)=O)C(C)C)C(C)C)ccc1OC`: the compound was classed as inactive in [1], in test [2], in [3], in test [4] and in test [5].
On to `COc1ccc(CCN(C)CCCC(C#N)(c2ccc(OC)c(OC)c2)C(C)C)cc1OC` (configuration not stated), for which the compound was classed as inactive in [1], in test [2], in [3], in test [5], in [7] and in [8]. For the same compound, the compound was classed as inactive in test [9], in [10], in [11], in [12] and in test [13]. Further, the AC50 in [3] is 39.2 µM (active).
As for `CN(C)c1cc(NC(=O)CNC(C)(C)C)c(O)c2c1C[C@H]1C[C@H]3[C@H](N(C)C)C(=O)C(C(N)=O)=C(O)[C@@]3(O)C(=O)C1=C2O`, the outcome in test [1], in test [2], in test [3] and in test [5] was inactive.
As to `CCC(=O)OCC(=O)[C@@]1(OC(=O)CC)[C@@H](C)C[C@H]2[C@@H]3CCC4=CC(=O)C=C[C@]4(C)[C@@]3(F)[C@@H](O)C[C@@]21C`, the outcome in [1], in [2], in test [3], in [4] and in test [6] was inactive.
Turning to `CC(C)CN(C[C@@H](O)[C@H](Cc1ccccc1)NC(=O)O[C@H]1CO[C@H]2OCC[C@H]21)S(=O)(=O)c1ccc(N)cc1`, the compound was classed as inactive in test [1], in [2], in test [3], in test [4], in test [5] and in test [6].
Take `Cn1c(N)c(N=O)c(=O)n(C)c1=O`: the compound was called inactive in test [1], in test [2], in test [3] and in test [5].
Consider `Cc1ccc(Cl)cc1N`, for which the call in test [1], in [2], in [3], in test [4] and in test [6] was inactive.
On to `COC(C)(OC)OC`, for which the compound was classed as inactive in test [1], in [2], in test [3], in test [4] and in [6].
Consider `N#Cc1ccc(C(=O)O)cc1`, for which the compound was classed as inactive in [1], in test [2], in test [3], in test [4], in test [5] and in test [6].
In the case of `CCCC(=O)O[C@]1(C(=O)COC(C)=O)CC[C@H]2[C@@H]3C[C@H](F)C4=CC(=O)C=C[C@]4(C)[C@@]3(F)[C@@H](O)C[C@@]21C`, the outcome in test [1], in test [2], in [3], in test [4] and in test [6] was inactive.
As for `CC(C)(CC(=O)O)C(=O)O`, the compound was classed as inactive in test [1], in test [2], in [4] and in test [5].
For the compound `CC1=C(C)C(=O)C(C(CCCCCC(=O)O)c2ccccc2)=C(C)C1=O` (configuration not stated), the result in test [1], in [2], in test [3], in [5] and in test [6] was inactive.

A word on the AC50: it is the concentration giving half of the maximal activity seen.
